{"source": "PubChem BioAssay AID2782", "about": "(National Center for Advancing Translational Sciences (NCATS), 2010)", "note": "Records with an inconclusive call do not appear. Active and inactive are the calls of the source. Calls follow the shape of the dose curve; as a rule, active = well fitted inhibition curve with a large enough effect in the polarisation, with a control signal flat (not every such curve was filed as active); inconclusive = small, poorly fitted or top-dose-only effect, or effect the other way, or a change in a side signal; inactive = no such curve, though single readings can be large or run the other way; the % refers to the polarisation. % is scaled to controls: 0 for no effect and ±100 for the full control effect; potency is read from the fitted curve at half-maximal effect."}
{"test": "Confirmation of Inhibitors Targeting the Menin-MLL Interaction in MLL Related Leukemias: Competition With Texas Red Labeled MLL-derived Mutant Peptide", "settings": "fluorescence polarization, Texas Red MLL peptide displacement; series mostly up to 288 µM; FP change, negative = inhibition: at the top concentration", "from_the_text": "qHTS Assay for Inhibitors Targeting the Menin-MLL Interaction in MLL Related Leukemias\nNIH Chemical Genomics Center [NCGC]\nNIH Molecular Libraries Probe Centers Network [MLPCN]\nAssay Submitter (PI): Jolanta Grembecka, Tomasz Cierpicki, University of Virginia\nTranslocations of the MLL (Mixed Lineage Leukemia) gene are frequently found in human leukemias affecting both children and adults. Fusion of MLL to one of more than 60 genes results in generation of oncogenic proteins upregulating Hox genes, which are vital to blood cell development. Patients harboring fusion of the MLL gene suffer from aggressive leukemias and respond poorly to available therapies. All of the oncogenic fusion proteins have a preserved N-terminal fragment of MLL that has been identified to interact with menin. It has been recently discovered that association with menin is critical to the leukemogenic activity of the MLL fusion oncoproteins. Selective targeting of the menin-MLL interaction could provide an attractive therapeutic approach to develop novel drugs for MLL-related leukemias. Small molecules blocking the menin-MLL interaction should reverse the oncogenic potential of MLL fusion proteins.\nWe have developed and optimized a fluorescence polarization-based assay for the identification of Menin-MLL inhibitors. The assay was run employing two different MLL-derived peptides. The present assay uses a 12 amino acid peptide labeled with fluorescein at its N-terminus. This peptide consists of the menin high affinity binding motif from MLL and is potently bound by menin. Another peptide with a mutated sequence, labeled with Texas Red, was used in parallel as a less stringent screen for inhibitors.\nThe present assay was run to confirm the activity of hits from the primary screen using the peptide with a mutated sequence, labeled with Texas Red.\nThe Menin protein, the MLL-wild type (w.t.) derived peptide (N-terminal 12 amino acids), the MLL-derived peptide labeled with Texas Red and the MLL-w.t. peptide labeled with Fluorescein were kindly supplied by laboratory of Dr. Jolanta Grembecka, University of Virginia. All protein and peptide solutions were stored in single use aliquots at -80C. The Eu3+ Cyrptate-conjugated mouse monoclonal antibody anti-6 Histidine (Eu3+-AB) and the Streptavidin-XL665 conjugate (XL665) were purchased from Cisbio International (Bedford, MA). All antibody and XL665 conjugate solution stocks were stored in single use aliquots at -20C. The Buffer components for all assays were purchased from Sigma-Aldrich (St. Louis, MO) and Invitrogen (Carlsbad, CA).\n1. FP reaction buffer: 50 mM Tris-HCl pH 7.5, 50 mM NaCl, 1mM DTT.\nBefore use, 0.05% BSA is added.\n2. Menin protein, MLL-w.t. labeled with fluorescein, MLL-mutant peptide labeled with texas red.\nStored in singe use aliquots at -80C.\n3. MLL-w.t. unlabeled peptide as positive control: 10 uM final in FP buffer.\n1. Prepare Menin at 200 nM, MLL-w.t.-fluorescein at 25 nM, and MLL-mutant-texas red at 50 nM mixture in FP buffer.\n2. Prepare Menin at 200 nM, MLL-w.t.-fluorescein at 25 nM, MLL-mutant-texas red at 50 nM, and 10 uM MLL-w.t. unlabeled mixture in FP buffer.\n3. Prepare MLL-w.t.-fluorescein at 25 nM and MLL-mutant-texas red at 50 nM mixture in FP buffer.\n3. Dispense 4 ul per well of reagent in step 1 in columns 2, 4 - 48 in a black 1536 well plate, dispense 4 ul per well of reagents from steps 2 and 3 in columns 1 and 3 respectively. Incubate plate at ambient for 15 minutes.\n4. Transfer 23 nl per well of compound to plate and incubate at ambient for 1 hr.\n5. Read fluorescence polarization for each label using the PerkinElmer Envision.\nEnvision protocol for fluorescein: FITC FP Dual Enh Mirror, Excitation filter 480, Emission filter (1) P-pol 535, Emission filter (2) S-pol 535\nEnvision protocol for texas red: FP Dual Enh Mirror, Excitation filter 555, Emission filter (1) P-pol 632, Emission filter (2) S-pol 632"}
{"smiles": "Cc1cc(C(=O)NP(=O)(N2CCOCC2)N2CCOCC2)c(C)n1C1CC1", "FP change, negative = inhibition": "-16.8% [at 94.6 µM] (inactive)"}
{"smiles": "CCCCCn1c(=O)c(C(=O)Nc2nc(CC(=O)OCC)cs2)c(O)c2ccccc21", "FP change, negative = inhibition": "30.7% (inactive)"}
{"smiles": "O=C1NC(=O)C(=Cc2ccc3ccccc3c2)C(=O)N1", "FP change, negative = inhibition": "21.9% (inactive)"}
{"smiles": "COc1cc(/C=N/n2cnnc2)ccc1OC(=O)N(C)C", "FP change, negative = inhibition": "-22.9% (inactive)"}
{"smiles": "CCOP(=O)(OCC)C(NC(=O)c1ccccc1C)C(Cl)(Cl)Cl", "note": "(centres undefined)", "FP change, negative = inhibition": "-1.99% (inactive)"}
{"smiles": "C[C@@H]1CC[C@@]2(NC1)O[C@H]1C[C@H]3[C@@H]4CC=C5C[C@@H](O)CC[C@]5(C)[C@H]4CC[C@]3(C)[C@H]1[C@@H]2C", "FP change, negative = inhibition": "28.8% [at 94.6 µM] (inactive)"}
{"smiles": "OC12C3C4CC5C6C4C1C6C(C53)N2CCc1cccc(F)c1", "note": "(centres undefined)", "FP change, negative = inhibition": "22.9% [at 94.6 µM] (inactive)"}
{"smiles": "O=C(O)CN1C(=O)CN=C(c2ccccn2)c2cc(Cl)ccc21", "FP change, negative = inhibition": "-13.2% (inactive)"}
{"smiles": "COc1ccc(C(O)P(=O)(Oc2ccccc2)Oc2ccccc2)cc1", "note": "(centres undefined)", "FP change, negative = inhibition": "-9.59% (inactive)"}
{"smiles": "c1cc2cc(c1)C[n+]1ccc(c3ccccc31)NCc1ccc(cc1)CNc1cc[n+](c3ccccc13)C2", "Potency": "100 µM (active)"}
{"smiles": "CCCCn1c(=O)c(C(=O)Nc2ccsc2C(=O)OC)c(O)c2ccccc21", "Potency": "14.2 µM (active)"}
{"smiles": "C[N+](C)(C)CC#CCN1CCCC1=O", "FP change, negative = inhibition": "-6.23% (inactive)"}
{"smiles": "O=C(Nc1ccc2ccccc2c1)c1nn(C23CC4CC(CC(C4)C2)C3)cc1Br", "FP change, negative = inhibition": "45.4% (inactive)"}
{"smiles": "CC[C@]12C=CCN3CC[C@@]4(c5ccc(OC)cc5N(C)[C@H]4[C@@](O)(C(=O)OC)[C@@H]1OC(C)=O)C32", "note": "(some centres undefined)", "FP change, negative = inhibition": "17.2% [at 94.6 µM] (inactive)"}
